# Experimental data reported in the supplement of paper PMC8728848.
# About 410 targets per protein were measured; listed, in parts, are those with the strongest signals and a random draw of the rest.
# B1: CrataBL (Crataeva tapia), C0HJA4 (protein)
# chain: AILTGVPYYILPSTSRAGFSPDNLRKNTSQLSCPLDLITQLRFPRRIGVPVIFTPQNSSLKVVPLSHNLNIHTCSDLWFCPESKIWTVKSSLTHGGSVVTTGGTFRSLGSWFRIERHGDSYKLVHCPRGSTPCRDVGIETVGGGGRRYLAPRDRPLAVRFTRASG
# What was measured:
# Experiment in all cases: glycan array binding signal (z-score within array); higher = stronger binding
# Conditions in all cases: glycan notation: IUPAC condensed, linker removed
# Gal3S6S(b1-4)GlcNAc6S = molecular target: Gal3S6S(b1-4)GlcNAc6S
# Procedure, shortened: (§1)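 From the Consortium for Functional Glycomics database, 3228 arrays were curated, keeping only those whose protein sequence was available. Binding is given as a within-array Z-score averaged across arrays sharing a protein sequence and across linkers. Negative Z-scores can be read as non-binding.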
# Gal6S(b1-3)GlcNAc6S = molecular target: Gal6S(b1-3)GlcNAc6S
# Procedure, shortened: as §1
# Gal6S(b1-4)Glc6S = molecular target: Gal6S(b1-4)Glc6S
# Procedure, shortened: as §1
# Gal6S(b1-4)GlcNAc6S = molecular target: Gal6S(b1-4)GlcNAc6S
# Procedure, shortened: as §1
# [1] = molecular target: GalNAc3S(b1-4)[Fuc(a1-3)]GlcNAc
# Procedure, shortened: as §1
# GalNAc4S6S(b1-4)GlcNAc = molecular target: GalNAc4S6S(b1-4)GlcNAc
# Procedure, shortened: as §1
# [2] = molecular target: GlcNAc(a1-4)Gal(b1-3)GlcNAc
# Procedure, shortened: as §1
# [3] = molecular target: GlcNAc(b1-2)Man(a1-3)[GlcNAc(b1-4)][GlcNAc(b1-2)Man(a1-6)]Man(b1-4)GlcNAc(b1-4)GlcNAc
# Procedure, shortened: as §1
# [4] = molecular target: GlcNAc(b1-3)Gal(b1-4)GlcNAc(b1-3)Gal(b1-4)GlcNAc(b1-2)Man(a1-3)[GlcNAc(b1-3)Gal(b1-4)GlcNAc(b1-3)Gal(b1-4)GlcNAc(b1-2)Man(a1-6)]Man(b1-4)GlcNAc(b1-4)[Fuc(a1-6)]GlcNAc
# Procedure, shortened: as §1
# [5] = molecular target: GlcNAc(b1-4)GlcNAc(b1-4)GlcNAc(b1-4)GlcNAc(b1-4)GlcNAc
# Procedure, shortened: as §1
# [6] = molecular target: GlcNAc(b1-4)[GlcNAc(b1-6)]GalNAc
# Procedure, shortened: as §1
# Kdn(a2-3)Gal(b1-3)GalNAc = molecular target: Kdn(a2-3)Gal(b1-3)GalNAc
# Procedure, shortened: as §1
# Kdn(a2-3)Gal(b1-4)Glc = molecular target: Kdn(a2-3)Gal(b1-4)Glc
# Procedure, shortened: as §1
# Man(a1-2)Man(a1-3)Man = molecular target: Man(a1-2)Man(a1-3)Man
# Procedure, shortened: as §1
# [7] = molecular target: Neu5Ac(a2-3)Gal(b1-3)GalNAc
# Procedure, shortened: as §1
# [8] = molecular target: Neu5Ac(a2-3)Gal(b1-3)GlcNAc(b1-4)Gal(b1-4)Glc
# Procedure, shortened: as §1
# [9] = molecular target: Neu5Ac(a2-3)Gal(b1-4)GlcNAc(b1-2)[Neu5Ac(a2-3)Gal(b1-4)GlcNAc(b1-6)]Man(a1-6)[Neu5Ac(a2-3)Gal(b1-4)GlcNAc(b1-2)Man(a1-3)][GlcNAc(b1-4)]Man(b1-4)GlcNAc(b1-4)GlcNAc
# Procedure, shortened: as §1
# [10] = molecular target: Neu5Ac(a2-3)Gal(b1-4)GlcNAc(b1-3)Gal(b1-4)GlcNAc(b1-3)Gal(b1-4)GlcNAc
# Procedure, shortened: as §1
# [11] = molecular target: Neu5Ac(a2-3)Gal(b1-4)GlcNAc(b1-3)Gal(b1-4)GlcNAc(b1-3)Gal(b1-4)GlcNAc(b1-2)Man(a1-3)[Neu5Ac(a2-3)Gal(b1-4)GlcNAc(b1-3)Gal(b1-4)GlcNAc(b1-3)Gal(b1-4)GlcNAc(b1-2)Man(a1-6)]GalNAc
# Procedure, shortened: as §1
# [12] = molecular target: Neu5Ac(a2-3)Gal(b1-4)GlcNAc(b1-3)[Neu5Ac(a2-3)Gal(b1-4)GlcNAc(b1-6)]GalNAc
# Procedure, shortened: as §1
# [13] = molecular target: Neu5Ac(a2-3)Gal(b1-4)GlcNAc6S
# Procedure, shortened: as §1
# [14] = molecular target: Neu5Ac(a2-3)Gal(b1-4)[Fuc(a1-3)]GlcNAc(b1-3)Gal
# Procedure, shortened: as §1
# [15] = molecular target: Neu5Ac(a2-3)Gal(b1-4)[Fuc(a1-3)]GlcNAc(b1-3)Gal(b1-4)[Fuc(a1-3)]GlcNAc(b1-3)Gal(b1-4)[Fuc(a1-3)]GlcNAc
# Procedure, shortened: as §1
# [16] = molecular target: Neu5Ac(a2-6)Gal(b1-4)GlcNAc(b1-2)Man(a1-6)[Gal(b1-4)GlcNAc(b1-2)Man(a1-3)]Man(b1-4)GlcNAc(b1-4)GlcNAc
# Procedure, shortened: as §1
# [17] = molecular target: Neu5Ac(a2-8)Neu5Ac(a2-3)[GalNAc(b1-4)]Gal(b1-4)Glc
# Procedure, shortened: as §1
# [18] = molecular target: Neu5Ac(b2-6)Gal(b1-4)GlcNAc
# Procedure, shortened: as §1
binder,measurement,setting,value
B1,glycan array binding signal (z-score),Gal3S6S(b1-4)GlcNAc6S,11.7
same,glycan array binding signal (z-score),Gal6S(b1-3)GlcNAc6S,6.61
same,glycan array binding signal (z-score),Gal6S(b1-4)Glc6S,2.96
same,glycan array binding signal (z-score),Gal6S(b1-4)GlcNAc6S,5.29
same,glycan array binding signal (z-score),[1],0.423
same,glycan array binding signal (z-score),GalNAc4S6S(b1-4)GlcNAc,5.23
same,glycan array binding signal (z-score),[2],-0.374
same,glycan array binding signal (z-score),[3],-0.23
same,glycan array binding signal (z-score),[4],-0.076
same,glycan array binding signal (z-score),[5],-0.186
same,glycan array binding signal (z-score),[6],-0.434
same,glycan array binding signal (z-score),Kdn(a2-3)Gal(b1-3)GalNAc,0.64
same,glycan array binding signal (z-score),Kdn(a2-3)Gal(b1-4)Glc,0.084
same,glycan array binding signal (z-score),Man(a1-2)Man(a1-3)Man,-0.472
same,glycan array binding signal (z-score),[7],0.131
same,glycan array binding signal (z-score),[8],-0.112
same,glycan array binding signal (z-score),[9],-0.386
same,glycan array binding signal (z-score),[10],-0.389
same,glycan array binding signal (z-score),[11],2.17
same,glycan array binding signal (z-score),[12],0.163
same,glycan array binding signal (z-score),[13],2.07
same,glycan array binding signal (z-score),[14],-0.448
same,glycan array binding signal (z-score),[15],-0.51
same,glycan array binding signal (z-score),[16],0.067
same,glycan array binding signal (z-score),[17],0.475
same,glycan array binding signal (z-score),[18],-0.387
